Data reported in PubChem BioAssay (NCI).
“And” between values parts separate entries of the source, which are not always exact repeats. Equal values may be shown once. The panel holds about 83,000 compounds, 20% with a hit somewhere; the sample as a whole holds those more often.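 Note: values are percent growth. 100 is the growth of untreated cells, values between 100 and 0 indicate rising inhibition; between -100 and 0 indicates cell death.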 The source made the active and inactive calls.

These molecules were tested on SN12C renal (assay: NCI-60 one-dose screen, 48 h (100 = growth as untreated, 0 = no growth, -100 = all killed)). Conditions: 10 µM.
Experimental: Growth inhibition of the SN12C human tumor cell line is measured as a screen for anti-cancer activity. Cells are grown in 96 well plates and exposed to the test compound for 48 hours. Compounds are tested at a single concentration, which is 10^-5 M for most compounds. The reported endpoint is percent growth (GI% or GIPRCNT), where numbers from 0 - 100% represent growth inhibition, and numbers from -100% - 0 represent cell death. For example, a value of 40 represents 60% growth inhibition. A value of 0 means no net growth occurred over the course of the experiment. A value of -40 indicates 40% of cells at the beginning of the experiment died by the end of the experiment. A value of -100 means all cells are dead at the end of the experiment.
NCI-60 Human Tumor Cell Lines Screen was performed using the standard one-dose NCI protocol, which is described in more detail at https://dtp.cancer.gov/discovery_development/nci-60/default.htm.
Compounds with GIPRCNT values below 10 were considered active. Activity score was based on GIPRCNT using the following formula: […]
Score is 0 for GIPRCNT values of 100 or above, 50 for GIPRCNT values of 0, and 100 for GIPRCNT values of -100.
In the case of `CCC(C)[C@H]1C(=O)O[C@H](C(C)C)C(=O)N(C)[C@@H](C(C)C)C(=O)O[C@H](C(C)C)C(=O)N(C)[C@@H](C(C)C)C(=O)O[C@H](C(C)C)C(=O)N1C` (some centres undefined), the growth was 7.58% (active). For `CC1=C2C(=C[C@@](C)(COC(=O)c3ccc(S(=O)(=O)F)cc3)[C@@H]2O)C(=O)[C@](C)(O)C12CC2`, the growth was -2.35% (active). For `CC1=C2C(=O)[C@](C)(CO)C=C2C(=O)[C@](C)(O)C12CC2`, the growth was 40.2% (inactive). For `CC(C)=CCc1c2c(c(O)c3c1O[C@]14C(=C[C@@H]5C[C@H]1C(C)(C)O[C@@]4(C/C=C(/C)C(=O)O)C5=O)C3=O)C=CC(C)(C)O2`, the growth was -26.9% (active). For `C/C=C\C(=O)O[C@@H]1CC2O[C@@H]3C=C(C)C(=O)C[C@]3(C)[C@]1(C)[C@]21CO1`, the growth was -6.14% (active). With `COC1[C@@H]2C[C@H]3C(C)(C)O[C@@](C/C=C(/C)C(=O)O)(C2=O)[C@]32Oc3c(CC=C(C)C)c4c(c(O)c3C(=O)[C@H]12)C=CC(C)(C)O4` (some centres undefined) the growth was -16.7% (active). With `COc1cc2c(O[C@@H]3OC[C@H](O)[C@H](O)[C@H]3O)c3c(c(-c4ccc5c(c4)OCO5)c2cc1OC)C(=O)OC3` the growth was 56.2% (inactive). In the case of `C[C@@H]1C[C@H]2C(=O)O[C@@H](C)C(NC(=O)[C@H](Cc3cc(F)cc(F)c3)NC(=O)Nc3ccc(OS(=O)(=O)F)cc3)C(=O)N3CCC[C@H]3C(=O)N3CCO[C@H](C)[C@H]3C(=O)N[C@@H](CO)C(=O)N2C1` (some centres undefined), the growth was 21.1% (inactive). `CCCCCCCCCC(=O)N[C@@](C)(CC)C(=O)N1CCC[C@H]1C(=O)N[C@@H](CC(C)C)C(=O)N[C@@](C)(CC)C(=O)N[C@@H](CCC(N)=O)C(=O)N[C@H](CCC(N)=O)C(=O)NC(C)(C)C(=O)NC(C)(C)C(=O)N[C@@H](CCC(N)=O)C(=O)N[C@H](CC(C)C)C(=O)N[C@H](CO)CC(C)C` was tested, and the growth was -86.9% (active) and -98.8% (active). For `COc1cccc2c1cc([N+](=O)[O-])c1c(C(=O)O)cc3c(c12)OCO3`, the growth was 113% (inactive). For `COc1cc2c(cc1OC)[C@@H]1N(CC2)C(=O)c2ccccc2[C@@]1(C)C(=O)O`, the growth was 102% (inactive). For `C/C=C/CC(C)C(O)[C@H](NC(=O)[C@@H]1CCCN1C(=O)C(C)(C)NC(=O)CCCCCCCCC)C(=O)NC(C)(C)C(=O)N[C@@H](CCC(N)=O)C(=O)N[C@H](CCC(N)=O)C(=O)NC(C)(C)C(=O)NC(C)(C)C(=O)N[C@@H](CCC(N)=O)C(=O)N[C@H](CC(C)C)C(=O)N[C@H](CO)CC(C)C` (some centres undefined), the growth was 2.83% (active) and -20.9% (active). For `COc1cc(C)c(-c2ccc(OC)c(=O)cc2C)c(OC)c1OC`, the growth was 37.1% (inactive) and 98.3% (inactive). With `CC1=C[C@H]2O[C@@H]3C[C@@H](O)[C@](C)([C@@]2(C)CC1)[C@@]31CO1` the growth was 25.4% (inactive). `COc1cc(OC)c(S(=O)(=O)N(CCCl)CCCl)cc1C(=O)/C=C/c1ccc(Cl)cc1` was tested, and the growth was 86% (inactive). With `N#Cc1nc(-c2ccccc2)oc1N1CCC(S(=O)(=O)F)CC1` the growth was 100% (inactive). `CC1=C(CN(O)C(N)=O)C2=C(C)C3(CC3)[C@@](C)(O)C(=O)C2=C1` was tested, and the growth was 15.4% (inactive). In the case of `C/C=C/CC(C)C(O)[C@H](NC(=O)[C@@H]1CCCN1C(=O)C(C)(C)NC(=O)CCCCCCCCC)C(=O)N[C@@](C)(CC)C(=O)N[C@@H](CCC(N)=O)C(=O)N[C@H](CCC(N)=O)C(=O)NC(C)(C)C(=O)N[C@@](C)(CC)C(=O)N[C@@H](CCC(N)=O)C(=O)N[C@H](CC(C)C)C(=O)N[C@H](CO)CC(C)C` (some centres undefined), the growth was 101% (inactive) and -44.1% (active). With `CC(C)(O)/C=C/C(=O)[C@](C)(O)[C@H]1[C@H](O)C[C@@]2(C)[C@H]3CC=C4[C@@H](C[C@H](O)C(=O)C4(C)C)[C@]3(C)C(=O)C[C@]12C` the growth was 9.22% (active). With `CC1=C2C(=C[C@@](C)(C=O)[C@@H]2O)C(=O)[C@](C)(O)C12CC2` the growth was 26.1% (inactive). For `C=C1[C@@H](C)C2[C@H](Cc3ccccc3)NC(=O)[C@]23[C@H](OC(C)=O)/C=C/[C@@](C)(O)C(=O)[C@@H](C)C/C=C/[C@H]3[C@@H]1O` (some centres undefined), the growth was 79% (inactive). With `C[C@@H]1CCC/C=C/[C@H]2C[C@@H](O)C[C@@H]2[C@@H](O)/C=C/C(=O)O1` the growth was 11.4% (inactive). With `NC1CCc2cc(O)c(O)cc2C1` (centres undefined) the growth was 90.5% (inactive). In the case of `CC(=O)O[C@@H]1[C@@H]2O[C@H]2[C@@](C)(O)C(=O)[C@@H](C)C/C=C/[C@H]2[C@@H]3O[C@]3(C)[C@@H](C)C3[C@H](Cc4ccccc4)NC(=O)[C@@]312` (some centres undefined), the growth was 62.6% (inactive). For `CC(=O)O[C@@H]1C[C@H]2O[C@@H]3C=C(C)CC[C@]3(C)[C@]1(C)[C@]21CO1`, the growth was 20.7% (inactive). `Cc1ccc(CNc2nc3ccc(OC/C(=C/F)CN)cc3o2)cn1` was tested, and the growth was -37.4% (active). `CN1C(=O)[C@]23SSC1(C)C(=O)N2[C@H]1Nc2ccccc2C1([C@@]12c4ccccc4N[C@@H]1N1C(=O)C4(C)SS[C@]1(C(=O)N4C)[C@H]2O)[C@@H]3O` (some centres undefined) was tested, and the growth was -96.1% (active). For `CC1=C[C@H]2O[C@@H]3C[C@H]4OC(=O)/C=C\C=C\[C@H]([C@@H](C)O)OCC/C(C)=C/C(=O)OC[C@@]2(CC1)[C@]4(C)[C@]31CO1`, the growth was -16.1% (active). `C/C=C/CC(C)C(O)[C@H](NC(=O)[C@@H]1CCCN1C(=O)C(C)(C)NC(=O)CCCCCCCCC)C(=O)N[C@@](C)(CC)C(=O)N[C@@H](CCC(N)=O)C(=O)N[C@H](CCC(N)=O)C(=O)NC(C)(C)C(=O)NC(C)(C)C(=O)N[C@@H](CCC(N)=O)C(=O)N[C@H](CC(C)C)C(=O)N[C@H](CO)CC(C)C` (some centres undefined) was tested, and the growth was 18.6% (inactive) and 12.1% (inactive). For `CC1=C(CCC=NNC(N)=O)C2=C(C)C3(CC3)[C@@](C)(O)C(=O)C2=C1`, the growth was 1.73% (active). With `CC1=C[C@H]2O[C@@H]3C[C@H]4OC(=O)/C=C\C=C\[C@H]([C@@H](C)O)OCC[C@@H](C)[C@H](O)C(=O)OC[C@@]2(CC1)[C@]4(C)[C@]31CO1` the growth was -19% (active). `C/C=C/CC(C)C(O)[C@H](NC(=O)[C@@H]1CCCN1C(=O)C(C)(C)NC(=O)CCCCCCC)C(=O)N[C@@](C)(CC)C(=O)N[C@@H](CCC(N)=O)C(=O)N[C@H](CCC(N)=O)C(=O)NC(C)(C)C(=O)NC(C)(C)C(=O)N[C@@H](CCC(N)=O)C(=O)N[C@H](CC(C)C)C(=O)N[C@H](CO)CC(C)C` (some centres undefined) was tested, and the growth was 102% (inactive) and 9.5% (active). For `CN(CCF)/N=N/c1nc[nH]c1C(N)=O`, the growth was 48.4% (inactive). In the case of `O=C(CCCc1ccc(N(CCCl)CCCl)cc1)OCc1ccccc1`, the growth was 79.1% (inactive). With `N#Cc1c(-n2c(Br)c(Br)c3cc(Br)ccc32)[nH]c2c(Br)cc(Br)cc12` the growth was 0.622% (active). In the case of `CC1=C(CN(O)C(N)=O)C2=C(C)C3(CC3)[C@](C)(O)C(=O)C2=C1`, the growth was 25.1% (inactive). `CC1=C2C(=C[C@@](C)(COS(C)(=O)=O)[C@@H]2O)C(=O)[C@](C)(O)C12CC2` was tested, and the growth was 13.8% (inactive). With `COC(=O)[C@H]1[C@@H](O)[C@@]2(O)c3c(OC)cc(OC)cc3O[C@@]2(c2ccc(OC)cc2)[C@@H]1c1ccccc1` the growth was -11.5% (active). For `CC1=C2C(=C[C@@](C)(COC(=O)c3ccc(S(=O)(=O)F)cc3)[C@@H]2OC(=O)c2ccc(S(=O)(=O)F)cc2)C(=O)[C@](C)(O)C12CC2`, the growth was 21% (inactive).
